About 83,000 compounds went through this panel and 20% of them were active in at least one assay; those are over-represented in the sample as a whole.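 How to read the values: 0–100, growth inhibition (40 = 60% inhibited); 0, no net growth; -100 to 0, cell death (-40 = 40% of starting cells died; -100 = all dead).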 Unmarked numbers belong to inactive results. Activity calls are given as the source filed them. The calls were made as follows: active = growth percent below 10; inactive = the rest.
tested on: COLO 205 colon; assay: NCI-60 one-dose screen, 48 h (100 = growth as untreated, 0 = no growth, -100 = all killed); settings: 10 µM unless noted

| SMILES | growth |
| --- | --- |
| O=C(CCl)c1ccc([N+](=O)[O-])o1 | -86% (active) |
| CCCCCSC1C2C(=O)C(Br)=CC13CCNc1c(O)c4c5c(c13)=[N+]2CCC=5C=N4 (configuration not stated) | -76.5% (active) |
| COc1ccc(C/C(C)=C(\c2ccc(OCCN3CCOCC3)cc2)c2ccc(OC(=O)Cc3ccccc3)cc2)cc1 | -90.1% (active) |
| Cn1cc(-c2csc(-c3cn(CCCCN4CCCCC4)c4ccc(F)cc34)n2)c2cccnc21 | 96.7% |
| COc1ccc2c(c1)c(-c1nc(-c3cn(C)c4ncccc34)cs1)cn2CCCCN1CCCCC1 | -71.7% (active) |
| C[n+]1c(/C=C/c2ccc(N(CCCl)CCCl)cc2)sc2ccccc21 | 32.2% |
| C=CC[Se]C(=O)c1ccccc1OC(C)=O | 36% |
| CC(=O)OC1CCC2C3CCC4=C/C(=N/OC(=O)c5ccc(N(CCCl)CCCl)cc5)CCC4(C)C3CC(C)C12 (configuration not stated) | 83.7% |
| CCCCCCCC[n+]1ccc2ccccc2c1 | 59% |
| Cn1cccc1C1CC(=O)N(CCC[Se]C#N)C1=O (configuration not stated) | 70.1% |
| C[Se]C(=O)c1ccccc1OC(C)=O | 111% |
| O=C1Nc2ccccc2C2c3cccn3-c3ccccc3CN12 (configuration not stated) | 39.5% |
| CCOC(=O)[C@@H](C)C[C@H](Cc1ccccc1)NC(=O)c1csc([C@@H](C[C@H](C(C)C)N(C)C(=O)[C@H](CCC(C)C)NC(=O)[C@H]2CCCCN2C)OC(C)=O)n1 | -75.2% (active) |
| COC(=O)[C@H](C[C@H](Cc1ccccc1)NC(=O)c1csc([C@@H](C[C@H](C(C)C)N(C)C(=O)[C@@H](NC(=O)[C@H]2CCCCN2C)C(C)C)OC(C)=O)n1)NC(=O)OCc1ccccc1 | -53.3% [8.5 µM] (active) |
| CC1(C)N=C(N)N=C(N)N1c1ccc(OCCCNC(=O)Nc2ccc(S(=O)(=O)F)cc2)c(Cl)c1 | 31.5% |
| O=C(CN1CCN(C(=O)c2ccco2)CC1)Nc1ccc(Cl)cc1C(=O)c1ccccc1Cl | 95.9% |
| Cc1cc(N(CCCl)CCCl)ccc1C=Nc1ccccc1-c1ccccc1 | 86.1% |
| Cn1cc(-c2csc(-c3cn(CCN4CCOCC4)c4ccccc34)n2)c2cccnc21 | 51.2% |
| CCOC(=O)[C@@H](C)C[C@H](Cc1ccccc1)NC(=O)c1csc([C@@H](C[C@H](C(C)C)N(C)C(=O)[C@H](CC)NC(=O)[C@H]2CCCCN2C)OC(C)=O)n1 | -61.6% (active) |

| SMILES | growth |
| --- | --- |
| ClC1=C(Cl)C(Cl)(C2(Cl)C(Cl)=C(Cl)C(Cl)=C2Cl)C(Cl)=C1Cl | -68.6% (active) |
| O=C([O][Hg][CH2]C1OCCOC1[CH2][Hg][O]C(=O)c1ccccc1)c1ccccc1 (configuration not stated) | -64.7% (active) |
| COc1ccc([As]=[As]c2ccc(OC)c(NCS(=O)(=O)O)c2)cc1NCS(=O)(=O)O (configuration not stated) | 2.8% (active) |
| [Cl][Hg][n]1c(-c2ccco2)nc2ccccc21 | 121% |
| CCC[CH2][Sn]([CH2]CCC)([CH2]CCC)[O]c1ccc(Cl)cc1Cl | -75.2% (active) |
| NC(CCl)CCl | -100% (active) |
| CN1CCC(c2c[nH]c3ccccc23)C1 (configuration not stated) | 108% |
| CCCCCCCCCCCCCCCCCC1OC[C@@H](COC(=O)O[C@@H](C(=O)O[C@H]2C[C@@]3(O)[C@@H](OC(=O)c4ccccc4)[C@@H]4[C@]5(OC(C)=O)CO[C@@H]5C[C@H](O)[C@@]4(C)C(=O)[C@H](OC(C)=O)C(=C2C)C3(C)C)[C@@H](NC(=O)c2ccccc2)c2ccccc2)O1 (some centres not stated) | 13.1% |
| CC1=C([Te]c2ccc(O)cc2)C(=O)c2ccccc2C1=O | -88.5% (active) |
| O=C1NC(=O)C(=Cc2cn(CCCCCCn3c4ccccc4c(=O)c4ccccc43)c3ccccc23)C(=O)N1 | 92.3% |
| CC(C)OC(=O)[C@H](C)NP(=O)(Oc1ccccc1)C1CCCN(O)C1=O (some centres not stated) | 93.1% |
| CCCCCCC(=O)NC1=C(N2CC2)C(=O)C(NC(=O)CCCCCC)=C(N2CC2)C1=O | 3.58% (active) |
| COc1ccc(/C=C\c2cc(OC)c(OC)c(OC)c2)cc1NS(=O)(=O)c1ccc(Cl)cc1 | 73.6% |
| CC[C@H](C)[C@H](NC(=O)[C@H]1CCCCN1C)C(=O)N(C)[C@H](CC(=O)c1nc(C(=O)N[C@@H](Cc2ccccc2)C[C@H](C)C(=O)O)cs1)C(C)C | 82.8% |
| C[C@]12C[C@@H](CO)[C@H](O)C[C@@H]1CC[C@@H]1[C@@H]2CC[C@]2(C)[C@@H](O)CC[C@@H]12 | 108% |
| [Cl][Hg][c]1cc[c]([Hg][Cl])o1 | 6.94% (active) |
| NC(=S)c1cn(C2OC(CO)C(O)C2O)c2ncnc(N)c12 (configuration not stated) | -47% (active) |
| COC(=O)CC[C@H](Cc1ccccc1)NC(=O)c1csc([C@@H](C[C@H](C(C)C)N(C)C(=O)[C@@H](NC(=O)[C@H]2CCCCN2C)C(C)C)OC(C)=O)n1 | -49.7% (active) |

Reference: PubChem BioAssay (NCI)
